Where “and” joins values, the source holds several entries; their conditions need not be identical. Equal values may be shown once. Results filed as inconclusive are left out. Some structures have more than one record in an assay (separate samples or runs), and their calls can disagree. Calls of active or inactive are those of the source. Unless noted, calls come from the whole dose curve; as a rule, active = well fitted curve in the direction sought with a large enough effect; inconclusive = small, poorly fitted or top-dose-only effect, or another doubt; inactive = no such curve, though single readings can be large; an effect the other way counts as inactive or inconclusive.
Legend:
[1] = target: Glucocorticoid receptor (Homo sapiens) (UniProt P04150); assay: GR-GFP Redistribution (AID 450;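 active = compounds whose dose series gives a full or clear partial fitted curve of increased nuclear translocation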; note: potency is the fitted concentration of half-maximal effect); conditions: U2OS GR-GFP nuclear translocation, laser cytometry, 2 h
Glucocorticoid receptor (Homo sapiens), sequence (P04150 whole entry, looked up, the tested form may be a part): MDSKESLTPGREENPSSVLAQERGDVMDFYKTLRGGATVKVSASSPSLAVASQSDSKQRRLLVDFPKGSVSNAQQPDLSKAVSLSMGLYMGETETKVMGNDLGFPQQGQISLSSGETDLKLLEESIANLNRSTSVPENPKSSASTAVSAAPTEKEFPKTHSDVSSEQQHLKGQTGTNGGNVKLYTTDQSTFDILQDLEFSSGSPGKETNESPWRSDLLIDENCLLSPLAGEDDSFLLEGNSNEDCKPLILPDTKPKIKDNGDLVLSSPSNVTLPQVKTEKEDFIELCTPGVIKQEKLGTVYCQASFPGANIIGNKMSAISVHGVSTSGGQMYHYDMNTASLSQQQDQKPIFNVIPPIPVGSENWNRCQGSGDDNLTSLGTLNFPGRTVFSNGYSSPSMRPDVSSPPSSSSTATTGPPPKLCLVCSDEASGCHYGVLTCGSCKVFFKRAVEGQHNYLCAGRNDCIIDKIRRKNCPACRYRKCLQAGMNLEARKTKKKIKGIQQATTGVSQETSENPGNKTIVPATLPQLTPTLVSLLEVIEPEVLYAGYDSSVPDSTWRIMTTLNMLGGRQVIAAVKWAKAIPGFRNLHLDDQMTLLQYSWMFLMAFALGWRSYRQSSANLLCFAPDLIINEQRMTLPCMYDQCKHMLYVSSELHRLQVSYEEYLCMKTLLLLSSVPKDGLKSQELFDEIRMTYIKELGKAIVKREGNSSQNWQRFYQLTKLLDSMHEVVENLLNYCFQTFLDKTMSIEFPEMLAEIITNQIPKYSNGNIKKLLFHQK

[2] = target: Glucocorticoid receptor (Homo sapiens) (UniProt P04150); assay: GR-EFC Redistribution (AID 451; calls by dose curve; note: potency is the fitted concentration of half-maximal effect); conditions: CHO-K1 GR-EFC translocation, beta-gal luminescence, 2 h
In short: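 CHO-K1 cells stably expressing nuclear-localized β-gal enzyme acceptor and GR fused C-terminally to the enzyme donor fragment; ligand-driven nuclear translocation restores β-gal by complementation. Compounds titrated up to 46 uM final, 2 h at 37 °C; luminescence read.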

[3] = target: Mitogen-activated protein kinase 10 (Mus musculus) (UniProt Q61831); assay: JNK3 AlphaScreen Assay (AID 530; active = well fitted curve in either direction with a large enough effect, not every such curve was filed as active;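 note: kinase came from lysate of stimulated human HepG2 cells; signal reports phosphorylation of biotinylated GST-cJun 1-79 at Ser73 with 10 µM ATP; % is set by controls: 0 for no effect and ±100 for the full control effect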)
In short: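 JNK3 came from HepG2 lysates pre-activated with IL-1beta and TNF-alpha and phosphorylated biotinylated GST-cJun (1-79) at 10 uM ATP, pH 7.6, room temperature. Compounds were titrated. AlphaScreen signal used anti-phospho-cJun (Ser73) antibody.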

[4] = Validation of Assay for Modulators of Lamin A Splicing (AID 1459; active = well fitted curve in the direction sought with a large enough effect in the signal ratio; the % refers to the signal ratio;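 note: cells exposed to compound for two days before reading; 0% is about no effect; ratio rise marks activators and ratio drop marks inhibitors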)
In short: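 S3 HeLa cells stably expressing a lamin A-EGFP splicing minigene and DsRed2 were seeded at 600 cells/well in Opti-MEM with 2% FBS, pin-dosed, and incubated 48 hrs at 37 °C, 5% CO2. Laser-scanning cytometry (488 nm) gave GFP/RFP total intensity ratio.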

[5] = target: DNA repair nuclease/redox regulator APEX1 (Homo sapiens) (UniProt P27695); assay: qHTS Validation Assay for Inhibitors of the Human Apurinic/apyrimidinic Endonuclease 1 (APE1) (AID 1705;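 note: TAMRA fluorescence gain over two minutes as APE1 cuts a quenched THF abasic duplex; % is set by controls: 0 for no effect and ±100 for the full control effect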)
DNA repair nuclease/redox regulator APEX1 (Homo sapiens), sequence (P27695 whole entry, looked up): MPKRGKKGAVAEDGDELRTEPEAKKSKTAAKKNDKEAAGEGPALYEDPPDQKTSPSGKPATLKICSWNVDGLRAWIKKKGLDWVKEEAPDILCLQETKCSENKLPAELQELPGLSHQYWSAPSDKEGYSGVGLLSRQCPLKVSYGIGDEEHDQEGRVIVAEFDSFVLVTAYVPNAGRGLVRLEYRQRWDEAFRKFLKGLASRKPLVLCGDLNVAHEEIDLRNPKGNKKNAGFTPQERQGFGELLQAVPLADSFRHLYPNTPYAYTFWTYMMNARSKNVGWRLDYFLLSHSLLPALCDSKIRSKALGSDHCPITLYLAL
In short: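 Human APE1 was preincubated with compound for 15 min at room temperature, then 50 nM (final) THF-abasic double-stranded DNA substrate bearing 5'-TAMRA and 3'-BHQ-2 was added. Incision-driven fluorescence rise (ex 525/em 598 nm) was read kinetically.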

[6] = qHTS for differential inhibitors of proliferation of Plasmodium falciparum line 7G8 (AID 1815);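 note: potency is the fitted concentration of half-maximal effect; parasite growth measured after three days of incubation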
[7] = qHTS for differential inhibitors of proliferation of Plasmodium falciparum line GB4 (AID 1816); conditions: Potency: Plasmodium falciparum GB4 proliferation inhibition;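 note: potency is the fitted concentration of half-maximal effect; parasite growth measured after 72 h incubation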
[8] = qHTS for differential inhibitors of proliferation of Plasmodium falciparum line 3D7 (AID 1876); note: potency is the fitted concentration of half-maximal effect
[9] = qHTS for differential inhibitors of proliferation of Plasmodium falciparum line D10 (AID 1877);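 note: potency is the fitted concentration of half-maximal effect; parasites grown with compound for 72 h before DNA staining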
[10] = qHTS for differential inhibitors of proliferation of Plasmodium falciparum line Dd2 (AID 1882); conditions: Potency: Plasmodium falciparum Dd2 proliferation inhibition; note: potency is the fitted concentration of half-maximal effect; nearly all actives have a fitted effect of over 65% in size
In short: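 SYBR Green I DNA fluorescence read-out, ex 485/em 535 nm. Signals were normalized to 0.29 uM artemisinin and DMSO wells, then corrected using vehicle-only plates flanking each stack. Parasite growth ran 72 h in erythrocytes before lysis.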

[11] = qHTS for differential inhibitors of proliferation of Plasmodium falciparum line W2 (AID 1883); conditions: Potency: Plasmodium falciparum W2 proliferation inhibition;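 note: potency is the fitted concentration of half-maximal effect; parasites grown with compound for 72 h before lysis and staining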
[12] = qHTS for differential inhibitors of proliferation of Plasmodium falciparum line HB3 (AID 1886); conditions: Potency: Plasmodium falciparum HB3 proliferation inhibition;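 note: potency is the fitted concentration of half-maximal effect; parasites grown with compound for 72 h before SYBR Green readout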
[13] = target: ATP-dependent DNA helicase Q1 (Homo sapiens) (UniProt P46063); assay: qHTS Validation Assay for Inhibitors of RecQ-Like Dna Helicase 1 (RECQ1) (AID 2353);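 note: plate controls were DMSO vehicle for no effect and enzyme-free control for full effect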
In short: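 50 nM RECQ1T1 preincubated 15 min with compound in Tris pH 8.0 buffer with MgCl2, DTT, Tween-20 and 2.5 ug/ml poly(dI-dC); started with 200 nM TAMRA/BHQ-2 forked duplex and 2 mM ATP. Unwinding read as fluorescence (525/598 nm), two reads 2 h apart.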

[14] = target: M-phase phosphoprotein 8 (Homo sapiens) (UniProt Q99549); assay: qHTS Validation Assay for Inhibitors for MPP8 Chromodomain Interactions with Methylated Histone Tails (AID 488949);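 note: AlphaScreen signal from MPP8 chromodomain bound to biotinylated H3K9me3 peptide; top concentration of the series differs between compounds; % is set by controls: 0 for no effect and ±100 for the full control effect; nearly all actives have a fitted effect of over 55% in size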
In short: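 MPP8 (50 nM) was preincubated with biotinylated H3(1-18)K9me3 peptide (50 nM) in PBS pH 7.4, 0.01% Tween-20 for 30 min at room temperature, then with compounds for 30 min; binding was detected by AlphaScreen.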

[15] = target: Thyrotropin receptor (Homo sapiens) (UniProt P16473); assay: qHTS Assay for Antagonists of the Thyroid Stimulating Hormone Receptor (AID 488980); note: 0% is about no effect
Thyrotropin receptor (Homo sapiens), sequence (P16473 whole entry, looked up): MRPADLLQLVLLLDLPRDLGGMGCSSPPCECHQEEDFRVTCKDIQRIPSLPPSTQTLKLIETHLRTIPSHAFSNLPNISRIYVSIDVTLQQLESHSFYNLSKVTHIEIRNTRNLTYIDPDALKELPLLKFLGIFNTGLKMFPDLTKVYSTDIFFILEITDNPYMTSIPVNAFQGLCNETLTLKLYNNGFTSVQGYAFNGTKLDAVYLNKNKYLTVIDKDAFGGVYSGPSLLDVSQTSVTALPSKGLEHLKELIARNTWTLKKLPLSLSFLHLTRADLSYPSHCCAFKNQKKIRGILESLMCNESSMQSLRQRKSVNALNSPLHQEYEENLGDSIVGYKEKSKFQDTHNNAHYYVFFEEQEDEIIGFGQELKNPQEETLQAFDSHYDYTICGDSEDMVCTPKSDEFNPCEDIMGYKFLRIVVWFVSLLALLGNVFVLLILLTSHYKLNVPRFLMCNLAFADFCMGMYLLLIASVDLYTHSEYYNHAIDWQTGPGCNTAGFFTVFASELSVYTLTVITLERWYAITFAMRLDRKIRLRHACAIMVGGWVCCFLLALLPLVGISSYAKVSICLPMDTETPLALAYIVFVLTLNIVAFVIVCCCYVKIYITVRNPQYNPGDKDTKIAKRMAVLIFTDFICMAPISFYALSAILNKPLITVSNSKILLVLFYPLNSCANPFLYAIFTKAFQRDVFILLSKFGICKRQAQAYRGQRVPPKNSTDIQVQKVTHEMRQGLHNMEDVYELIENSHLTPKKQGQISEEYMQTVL
In short: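 HEK293 cells transfected with human TSHR, suspended in HEPES-buffered HBSS with 70 uM RO 20-1724, were treated with compounds plus TSH at EC80 (4 nM final). cAMP was measured by competitive HTRF (cryptate anti-cAMP antibody, cAMP-d2 acceptor).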

[16] = target: Galactokinase (Homo sapiens) (UniProt P51570); assay: qHTS Validation Assay for Inhibitors of Human Galactokinase (GALK) (AID 493189); note: 0% is about no effect
Galactokinase (Homo sapiens), sequence (P51570 whole entry, looked up): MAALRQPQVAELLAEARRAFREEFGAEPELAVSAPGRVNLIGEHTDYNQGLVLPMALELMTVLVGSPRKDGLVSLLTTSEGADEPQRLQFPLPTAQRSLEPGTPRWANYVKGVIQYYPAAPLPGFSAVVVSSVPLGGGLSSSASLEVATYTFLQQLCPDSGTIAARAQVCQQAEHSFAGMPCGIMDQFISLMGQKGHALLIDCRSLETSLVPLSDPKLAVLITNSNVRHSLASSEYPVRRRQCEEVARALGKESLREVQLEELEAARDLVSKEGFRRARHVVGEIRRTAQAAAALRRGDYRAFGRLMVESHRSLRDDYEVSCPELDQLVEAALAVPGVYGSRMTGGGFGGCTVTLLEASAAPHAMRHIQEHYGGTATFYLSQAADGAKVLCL
In short: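 GALK (5 nM) with 35 uM ATP and 100 uM galactose in HEPES pH8.0, MgCl2, NaCl, DTT, BSA; 1 h at room temperature. Residual ATP read by Kinase-Glo Plus luminescence after 10 min.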

[17] = target: DNA dC->dU-editing enzyme APOBEC-3G (Homo sapiens) (UniProt Q9HC16); assay: qHTS for inhibitors of Vif-A3G interactions: Validation (AID 588379); note: 0% is about no effect
DNA dC->dU-editing enzyme APOBEC-3G (Homo sapiens), sequence (Q9HC16 whole entry, looked up): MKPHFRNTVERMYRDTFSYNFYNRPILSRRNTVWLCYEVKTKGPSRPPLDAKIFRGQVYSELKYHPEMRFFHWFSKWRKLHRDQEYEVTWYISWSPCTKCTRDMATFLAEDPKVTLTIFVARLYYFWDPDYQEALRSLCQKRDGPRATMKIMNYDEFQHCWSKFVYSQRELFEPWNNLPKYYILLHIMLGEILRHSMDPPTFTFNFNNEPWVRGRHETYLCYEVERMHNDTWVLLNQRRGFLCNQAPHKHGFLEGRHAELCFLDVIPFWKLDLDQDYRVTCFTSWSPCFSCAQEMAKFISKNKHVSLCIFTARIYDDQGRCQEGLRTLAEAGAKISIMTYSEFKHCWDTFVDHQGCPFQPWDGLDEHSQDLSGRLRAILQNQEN
In short: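 HeLa cells stably expressing Vif and A3G-eYFP, 700 cells/well, incubated overnight at 37 deg C, then exposed to compound overnight at 37 deg C. Inhibition of Vif-mediated degradation read as increased yellow fluorescence (Ex 488/Em 500-530) by laser-scanning cytometry.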

[18] = target: Voltage-gated inwardly rectifying potassium channel KCNH2 (Homo sapiens) (UniProt Q12809); assay: qHTS Assay for Small Molecule Inhibitors of the Human hERG Channel Activity (AID 588834);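 note: potency is the fitted concentration of half-maximal effect; lower thallium flux fluorescence means stronger hERG block; nearly all actives have a fitted effect of over 50% in size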
In short: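 U2OS cells transduced with hERG via BacMam (MOI ~100), plated 2000/well, loaded with FluxOR thallium dye, compound ~10 min, then stimulation buffer; fluorescence decrease read kinetically; AC50 from Hill fits.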

[19] = system: Zika virus NS2B-NS3 protease; assay: Primary screen GU AMC qHTS for Zika virus inhibitors (AID 1347154);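 note: 0% = no-inhibitor control and -100% = no-enzyme control; nearly all actives have a fitted effect of over 70% in size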
In short: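 Unlinked Zika NS2B hydrophilic domain/NS3 protease domain noncovalent complex (25 nM final) in 10 mM Tris-HCl pH 8.0, 0.01% Tween 20, with AMC peptide substrate. Fluorescence (ex 340, em 450 nm) change over 15 min, room temperature; percent inhibition fitted to 4-parameter Hill equation.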

[20] = Primary qHTS for small molecule stabilizers of the endoplasmic reticulum resident proteome: Secreted ER Calcium Modulated Protein (SERCaMP) assay (AID 1508630); note: potency is the fitted concentration of half-maximal effect; for activity change, negative = inhibition: % is set by controls: 0 for no effect and ±100 for the full control effect
In short: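 GLuc-SERCaMP-expressing SH-SY5Y cells, pretreated 16 h with compound, are challenged with thapsigargin to empty ER calcium stores; after 4 h, coelenterazine is added directly to the medium and luminescence is imaged.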

[21] = target: Cytochrome P450 1A2 (Homo sapiens) (UniProt P05177); assay: p450-cyp1a2 (AID 410; calls by dose curve; note: potency is the fitted concentration of half-maximal effect;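 for activity change, negative = inhibition: -100% = full effect of reference inhibitor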)
Cytochrome P450 1A2 (Homo sapiens), sequence (P05177 whole entry, looked up): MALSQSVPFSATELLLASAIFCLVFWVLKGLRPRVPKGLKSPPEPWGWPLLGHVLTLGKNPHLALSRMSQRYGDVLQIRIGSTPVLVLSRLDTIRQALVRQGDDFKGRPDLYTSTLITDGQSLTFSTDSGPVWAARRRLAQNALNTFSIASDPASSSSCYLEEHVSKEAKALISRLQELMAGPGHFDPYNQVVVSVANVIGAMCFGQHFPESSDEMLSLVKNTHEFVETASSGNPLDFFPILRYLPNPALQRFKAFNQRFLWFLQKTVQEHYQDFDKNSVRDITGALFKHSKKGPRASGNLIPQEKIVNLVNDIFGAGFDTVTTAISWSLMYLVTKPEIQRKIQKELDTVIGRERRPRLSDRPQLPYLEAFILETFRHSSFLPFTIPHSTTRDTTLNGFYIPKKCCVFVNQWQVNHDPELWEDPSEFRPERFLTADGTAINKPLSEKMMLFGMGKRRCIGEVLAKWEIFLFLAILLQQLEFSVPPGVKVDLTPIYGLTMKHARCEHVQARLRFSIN
In short: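 Inhibition was calculated relative to 57 uM furafylline (full inhibition). The reaction used human CYP1A2 at 20nM with Luciferin-ME at its Km, 100uM, driven by an NADPH-regenerating system for 60 min at room temperature.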

[22] = target: 3',5'-cyclic-AMP phosphodiesterase 4B (Homo sapiens) (UniProt Q07343); assay: qHTS Assay for Inhibitors of PDE-IV (AID 607; active = well fitted activation curve with a large enough effect in the main read-out, with a control signal flat, not every such curve was filed as active; note: % of control where 0% means no effect)
In short: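 ACTOne HEK293 cells carry a modified cAMP-gated CNG channel and express endogenous PDE4; plated 1000 cells/well, compounds up to 22.9 uM final. Membrane-potential dye fluorescence (ex 535/em 590) was read; parental cells received 10 uM forskolin + 100 uM RO 20-1724.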

[23] = qHTS Assay for Lipid Storage Modulators (AID 1519; calls by dose curve; for activity change, negative = inhibition: % is set by controls: 0 for no effect and ±100 for the full control effect); conditions: Drosophila S3 cells, BODIPY lipid droplet/cell ratio, laser cytometry, cells loaded with oleic acid
In short: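 Cells seeded at 5,000 per well were treated with compounds over a concentration series and loaded with oleic acid (400 uM, as added). Lipid droplet fluorescence (488 nm excitation, 500-530 nm channel) was read by laser-scanning cytometry and normalized to 20 uM Triacsin C.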

[24] = target: Ubiquitin carboxyl-terminal hydrolase 1 (Homo sapiens) (UniProt O94782); assay: Inhibitors of USP1/UAF1: Pilot qHTS (AID 504865);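 note: rhodamine fluorescence freed from ubiquitin-rhodamine substrate followed over time; top concentration of the series differs between compounds; % is set by controls: 0 for no effect and ±100 for the full control effect; nearly all actives have a fitted effect of over 35% in size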
Ubiquitin carboxyl-terminal hydrolase 1 (Homo sapiens), sequence (O94782 whole entry, looked up): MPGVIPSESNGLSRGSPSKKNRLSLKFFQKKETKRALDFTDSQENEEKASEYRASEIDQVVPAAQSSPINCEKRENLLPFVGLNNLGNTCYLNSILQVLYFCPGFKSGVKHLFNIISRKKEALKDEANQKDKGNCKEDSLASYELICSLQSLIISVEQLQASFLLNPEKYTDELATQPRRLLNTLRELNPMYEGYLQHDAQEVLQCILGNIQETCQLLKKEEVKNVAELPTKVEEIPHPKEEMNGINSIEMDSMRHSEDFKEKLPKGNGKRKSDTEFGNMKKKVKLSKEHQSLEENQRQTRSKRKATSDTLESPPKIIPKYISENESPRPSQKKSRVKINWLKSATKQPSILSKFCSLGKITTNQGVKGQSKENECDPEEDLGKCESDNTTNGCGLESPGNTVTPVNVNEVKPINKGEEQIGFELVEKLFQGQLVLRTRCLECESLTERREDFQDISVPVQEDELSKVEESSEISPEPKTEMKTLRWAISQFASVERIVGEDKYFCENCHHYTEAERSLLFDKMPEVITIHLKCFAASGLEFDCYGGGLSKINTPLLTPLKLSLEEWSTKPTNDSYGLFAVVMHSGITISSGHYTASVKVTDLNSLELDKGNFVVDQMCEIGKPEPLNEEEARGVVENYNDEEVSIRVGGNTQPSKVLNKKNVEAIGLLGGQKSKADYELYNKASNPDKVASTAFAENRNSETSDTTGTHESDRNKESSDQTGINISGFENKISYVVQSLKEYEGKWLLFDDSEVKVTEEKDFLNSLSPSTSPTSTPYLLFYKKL
In short: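 USP1/UAF1 complex (1nM) preincubated with compound 15 min at room temperature, then Ub-Rho substrate (150nM final) added. Fluorescence read kinetically at 480/540 nm, 6 reads every 60 seconds. Buffer: 50mM HEPES pH 7.8, 0.5mM EDTA, 0.1 mg/ml BSA, 1mM TCEP, 0.01% Tween-20.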

[25] = Counterscreen qHTS for small molecule stabilizers of the endoplasmic reticulum resident proteome: GLuc-NoTag assay (AID 1508627); note: potency is the fitted concentration of half-maximal effect;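 for activity change, negative = inhibition: SH-SY5Y cells given compound then 100 nM thapsigargin to empty ER calcium; 0% = thapsigargin alone and -100% = DMSO vehicle control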
In short: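 SH-SY5Y cells stably expressing constitutively secreted GLuc (no SERCaMP tag) were pre-incubated 5 h, treated with compound for 19 h, then 100 nM thapsigargin for 4 h at 37C; medium GLuc read by coelenterazine luminescence.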

[26] = Confirmatory qHTS for small molecule stabilizers of the endoplasmic reticulum resident proteome: Secreted ER Calcium Modulated Protein (SERCaMP) assay (AID 1508628); note: nearly all actives have a fitted effect of over 40% in size; note: potency is the fitted concentration of half-maximal effect
In short: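 We seeded SH-SY5Y-GLuc-SERCaMP cells, added compounds (three concentrations in the primary run, eleven up to 76.6 uM in confirmation), incubated 16 h, depleted ER calcium with thapsigargin, and read luciferase 4 h later.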

[27] = Cell Viability qHTS for small molecule stabilizers of the endoplasmic reticulum resident proteome (AID 1508629); conditions: cell viability counter-screen, 100 nM thapsigargin for final 4 h;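 note: compound exposure about 46 h in total before the viability read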; note: potency is the fitted concentration of half-maximal effect
[28] = target: Cytochrome P450 3A4 (Homo sapiens) (UniProt P08684); assay: qHTS Assay for Activators of Cytochrome P450 3A4 (AID 885); note: nearly all actives have a fitted effect of over 65% in size
Cytochrome P450 3A4 (Homo sapiens), sequence (P08684 whole entry, looked up): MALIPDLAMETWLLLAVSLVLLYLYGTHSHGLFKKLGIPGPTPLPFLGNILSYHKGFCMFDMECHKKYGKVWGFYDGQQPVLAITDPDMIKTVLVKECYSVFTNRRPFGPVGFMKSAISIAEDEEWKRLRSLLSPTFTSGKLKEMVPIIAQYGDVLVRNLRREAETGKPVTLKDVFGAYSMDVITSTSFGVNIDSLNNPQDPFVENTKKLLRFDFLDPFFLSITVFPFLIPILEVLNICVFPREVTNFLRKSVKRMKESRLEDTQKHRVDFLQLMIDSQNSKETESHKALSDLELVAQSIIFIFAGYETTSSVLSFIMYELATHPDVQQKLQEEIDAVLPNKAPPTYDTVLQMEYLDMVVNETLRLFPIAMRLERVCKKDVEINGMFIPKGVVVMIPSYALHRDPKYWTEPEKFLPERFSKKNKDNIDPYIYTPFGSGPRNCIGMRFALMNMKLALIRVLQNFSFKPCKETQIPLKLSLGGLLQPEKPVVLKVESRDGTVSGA
In short: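 20nM CYP3A4 + 25uM Luciferin-PPXE (=KM), 200mM KPO4; cpd 10 min RT; NADPH regen, 60 min RT; stop w/ detection buffer, 20 min; luminescence. Normalized to 57 uM ketoconazole.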

[29] = target: Cytochrome P450 2D6 (Homo sapiens) (UniProt P10635); assay: qHTS Assay for Inhibitors and Substrates of Cytochrome P450 2D6 (AID 891); note: potency is the fitted concentration of half-maximal effect; nearly all actives have a fitted effect of over 60% in size
In short: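 Human CYP2D6 (5 nM) with 30 uM Luciferin-ME EGE (at Km) in 100 mM KPO4, compound preincubated 10 min, then NADPH regeneration system for 60 min at room temperature. Luciferin read by luminescence; normalized to 1.43 uM quinidine.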

[30] = target: Cytochrome P450 2C19 (Homo sapiens) (UniProt P33261); assay: qHTS Assay for Inhibitors and Substrates of Cytochrome P450 2C19 (AID 899); note: potency is the fitted concentration of half-maximal effect; nearly all actives have a fitted effect of over 60% in size
Cytochrome P450 2C19 (Homo sapiens), sequence (P33261 whole entry, looked up): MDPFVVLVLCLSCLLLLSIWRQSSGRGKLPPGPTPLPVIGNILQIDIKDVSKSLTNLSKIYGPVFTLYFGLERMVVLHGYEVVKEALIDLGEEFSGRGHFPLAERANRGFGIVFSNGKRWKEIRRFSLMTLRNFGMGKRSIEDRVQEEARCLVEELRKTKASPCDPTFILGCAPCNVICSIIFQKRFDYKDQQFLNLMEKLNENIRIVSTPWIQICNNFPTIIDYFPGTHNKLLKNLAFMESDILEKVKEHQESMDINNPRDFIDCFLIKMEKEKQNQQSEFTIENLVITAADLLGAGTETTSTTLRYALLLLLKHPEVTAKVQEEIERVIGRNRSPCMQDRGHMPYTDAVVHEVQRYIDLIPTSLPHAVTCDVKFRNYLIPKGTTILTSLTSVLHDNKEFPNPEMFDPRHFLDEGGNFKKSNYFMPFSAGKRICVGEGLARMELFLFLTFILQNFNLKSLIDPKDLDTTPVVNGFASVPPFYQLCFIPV
In short: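 In 50mM KPO4, the reaction held 5nM enzyme and KM-level (10uM) Luciferin-H EGE; it ran 60 min at 37C after NADPH regeneration and a 10 min compound preincubation. Luminescence values were scaled to 57uM ketoconazole as complete inhibition.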

## FC(F)(F)c1cc(CO[C@H]2CCCN[C@H]2c2ccccc2)cc(C(F)(F)F)c1
[1]
  Potency: > 46 µM (inactive)
[2]
  Potency: > 46 µM (inactive)
[3]
  Potency: inactive
[4]
  outcome: inactive
[5]
  Potency: inactive
[6]
  Potency: 7.94 µM (active)
[7]
  Potency: 11.2 µM (active)
[8]
  Potency: 11.2 µM (active)
[9]
  Potency: 11.2 µM (active)
[10]
  Potency: 12.6 µM (active)
[11]
  Potency: 7.08 µM (active)
[12]
  Potency: 12.6 µM (active)
[13]
  Potency: inactive
[14]
  Potency: inactive
[15]
  outcome: inactive
[16]
  outcome: inactive
[17]
  Potency: inactive
[18]
  Potency: 8.91 µM (active)
[19]
  Potency: inactive
[20]
  Potency: inactive

## COc1ccc(NS(=O)(=O)c2ccc(I)cc2)cc1N1CCN(C)CC1
[21]
  Potency: inactive
[1]
  Potency: > 46 µM (inactive)
[2]
  Potency: > 46 µM (inactive)
[3]
  Potency: inactive
[22]
  Potency: inactive
[23]; at 57.5 µM (top of the series)
  activity change, negative = inhibition: 12.5% (inactive)
[23]; measured here: cell count channel max response
  max response: 18.9%
[23]; measured here: lipid channel max response
  max response: 28.9%
[24]
  Potency: inactive
[17]
  Potency: inactive
[19]
  Potency: inactive
[25]
  Potency: inactive
[26]
  Potency: 7.94 µM (active)
[27]
  max response: -15.1% (inactive)

## NC(=NC1C2CC3CC(C2)CC1C3)Nc1ccc(I)cc1 (stereo not drawn)
[21]
  Potency: 39.8 µM (active)
[1]
  Potency: > 46 µM (inactive)
[2]
  Potency: > 46 µM (inactive)
[3]
  Potency: inactive
[28]
  Potency: inactive
[29]
  Potency: 0.0398 µM (active)
[30]
  Potency: 5.01 µM (active)
[24]
  Potency: inactive
[17]
  Potency: inactive
[19]
  Potency: inactive
[25]
  Potency: 31.6 µM (active)
[26]
  Potency: inactive
[27]
  Potency: 12.6 µM (active)
[20]
  Potency: inactive and 4.47 µM (active)
